# Screening results: PubChem BioAssay, several laboratories
# This is a sample that favours compounds with a hit; in the whole collection about 2.4% have one here.
# TLR4-MyD88 BLA: blocks binding of human TLR4 to MyD88. HeLa CL3-4 TLR4/MyD88 BLA complementation, FRET ratio. 0.18% of 200,000 active. inhibition, % at 8.4 µM; in the data active = inhibition above about 25%;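 note: 0% = vehicle and 100% = reference inhibitor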
# TLR9-MyD88 inh: blocks human TLR9 binding to MyD88. Q9NR96+Q99836. CHO BLA complementation TLR9-MyD88, CCF4 FRET ratio. inhibition, % at 4.98 µM. 0.21% of 340,000 active. AID 504734;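 active = inhibition above the mean over all tested compounds plus 3 SD, cut at about 21% in these data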;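 note: 0% = DMSO only wells and 100% = clavulanate BLA inhibitor control wells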
# HTR2A ag: agonists of mouse serotonin 5-HT2A receptor (HTR2A); P35363; activation, % at 7.6 µM; AID 624169; 0.66% of 360,000 active; CHO-K1 mHTR2A beta-arrestin complementation, luminescence; percent of 30 µM serotonin response;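 active = activation above a run cutoff, the mean activation of all tested compounds plus 3 SD, cut at about 14% in these data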;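 note: 0% = plate median of compound wells and 100% = 30 µM serotonin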
# ABHD5 PLIN5 PPI: inhibitors of human ABHD5-perilipin-5 interaction; Q00G26+Q8WTS1; Split G. princeps luciferase complementation, luminescence, 4 h; AID 602281; inhibition, % at 4 µM; 0.78% of 360,000 active;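 active = inhibition above the mean inhibition across every tested compound plus 3 SD, cut at about 22% in these data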;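 note: 0% = DMSO only wells and the 100% control is not disclosed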
# CRFBP-R2 block: CRF-BP/CRF-R2 complex antagonism; AID 588475; inhibition, % at 11.8 µM; HEK293 CRF-R2/CRF-BP, CRF-induced calcium fluorescence; 0.59% of 350,000 active;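 active = inhibition of the ligand-induced calcium signal above about 50% at the single tested concentration, limit read from the data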
# NOD2-RIPK2 inh: blocks binding of human NOD2 to RIPK2; O43353; CHO BLA complementation NOD2-RIPK2, CCF4 ratio; inhibition, % at 4.98 µM; 0.38% of 360,000 active; AID 624267; in the data active = inhibition above about 21%;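 note: 0% = vehicle only and 100% = reference blocker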
# OPRM1 ag: OPRM1 agonism in mouse HTR2A counterscreen; shares compounds with HTR2A ag; activation, % at 9.3 µM; AID 624380; U2OS OPRM1 beta-arrestin PathHunter, luminescence; DMSO 0%, DAMGO 9.3 µM 100%; 5.3% of 2,300 active;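 active = mean activation above the mean of DMSO-only wells plus 3 SD, cut at about 0.5% in these data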
# Target sequence (P35372 whole entry, looked up): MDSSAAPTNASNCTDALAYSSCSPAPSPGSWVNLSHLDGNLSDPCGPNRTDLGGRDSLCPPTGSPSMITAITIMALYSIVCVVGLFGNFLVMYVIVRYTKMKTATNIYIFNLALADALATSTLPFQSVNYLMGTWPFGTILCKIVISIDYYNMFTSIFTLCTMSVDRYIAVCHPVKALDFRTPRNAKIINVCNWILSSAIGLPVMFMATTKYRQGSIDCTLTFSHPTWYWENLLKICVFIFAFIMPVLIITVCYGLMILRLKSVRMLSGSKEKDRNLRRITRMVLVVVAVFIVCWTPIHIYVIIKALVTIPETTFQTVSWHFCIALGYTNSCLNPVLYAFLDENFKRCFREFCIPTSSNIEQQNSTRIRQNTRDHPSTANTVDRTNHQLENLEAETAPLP
# m5-HT2A ag conf: confirmation of mouse HTR2A serotonin receptor agonists; 19% of 2,300 active; activation, % at 7.6 µM; shares compounds with HTR2A ag; CHO-K1 PathHunter beta-arrestin recruitment, luminescence; DMSO 0%, 30 µM serotonin 100%;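 active = mean activation across triplicates above the hit threshold derived in the original primary screen, cut at about 15% in these data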
# An asterisk follows results filed as active; x = no result given.
SMILES,TLR4-MyD88 BLA,TLR9-MyD88 inh,HTR2A ag,ABHD5 PLIN5 PPI,CRFBP-R2 block,NOD2-RIPK2 inh,OPRM1 ag,m5-HT2A ag conf
S=c1[nH]nc(CSCc2ccccc2Cl)n1C1CCCCC1,0,3,29*,9,-14,-3,0,-1
COc1ccc(NC(=O)C23CCC(C)(C(=O)O2)C3(C)C)cc1 (stereo not given),5,8,0,-2,14,7,x,x
Cc1cc(C)c(CN2CCN(C(=O)Cn3cnc4c(NCc5ccccc5)ncnc43)CC2)c(C)c1,x,-9,22*,7,9,-9,x,8
CC(=O)c1cc(C#N)c(N(C)Cc2ccccc2)nc1C,0,17,3,2,25,-12,x,x
N/C(=N\OC(=O)COc1ccc([N+](=O)[O-])cc1)c1ccncc1,-10,2,3,-1,-6,-9,x,x
C[C@@H]1CN[C@H](CCO)/C1=C\c1ccccc1,x,-15,16*,10,6,-3,-1,6
O=C(c1ccc(Br)o1)N1CCN(Cc2ccc3c(c2)OCO3)CC1,0,-1,17*,21,5,0,0.8*,20*
COc1ccccc1-c1noc(-c2ccccc2)n1,15,-3,18*,-4,6,6,0,-4
CC(O)(c1ccc(F)c(F)c1)c1nc(-c2ccccc2)cs1 (stereo not given),x,x,-1,-3,x,0,x,x
Cc1ccc(CN2CC(N3CCCC3)CS2(=O)=O)cc1 (stereo not given),x,x,4,2,x,-7,x,x
CCCN1C(=O)/C(=C/c2ccc(C)o2)NC1=S,8,x,x,x,x,x,x,x
CC(O)(c1ccccc1)c1nc(-c2ccc(S(C)(=O)=O)cc2)cs1 (stereo not given),x,x,1,-8,x,-3,x,x
CC1(C)NC(=S)NC1=S,x,0,17*,7,0,-15,-1,-2
CC(C)CC(=O)Nc1nnc(SCC(=O)NCc2ccc3c(c2)OCO3)s1,-5,5,15*,3,5,-6,-1,-3
O=C1CCCN1C1CCN(Cc2ccccc2)S(=O)(=O)N1 (stereo not given),x,x,5,-24,x,6,x,x
Cc1ccc(-c2ccc(CN3C(C)C(=O)N(Cc4cn(Cc5ccco5)nn4)CCS3(=O)=O)cc2)cc1 (stereo not given),x,2,18*,7,-13,-11,-1,-4
COc1cccc(C(O)c2nc(-c3ccc(OC)nc3)cs2)c1 (stereo not given),x,x,-4,-1,x,-7,x,x
CCCCN1CC(COCc2ccccc2)Oc2cccc(OCc3ccc(OC)cc3)c2S1(=O)=O (stereo not given),x,-4,2,-4,1,-10,x,x
Cc1ccc(Nc2ncnc(N)n2)cc1,-8,7,23*,-1,-22,2,0,-2
CC(C)CC1C(=O)N(Cc2cn(CC3CCCCC3)nn2)CCS(=O)(=O)N1Cc1ccc(-c2cccc(C#N)c2)cc1 (stereo not given),x,-6,-2,2,-5,-7,x,x
Cc1cnc(N)nc1-c1ccccc1,x,2,29*,5,3,-1,0,-4
O=C(NCC(F)(F)F)c1cc2c(c(-c3cccc(-c4ccccc4F)c3)n1)[C@H](CCO)N(C(=O)CC1CC1)C2,x,x,-3,9,x,-5,x,x
COc1cc(/C=C/C(=O)Nc2ccc(OC)c(S(=O)(=O)N3CCOCC3)c2)ccc1OC(F)F,x,3,6,-6,-5,1,x,x
Cc1ccccc1C(=O)O/N=C(\c1ccccc1)c1ccccn1,9,0,23*,6,15,-1,-1,43*
Cc1cccc2nc(COc3ccc4ccccc4c3Br)cn12,x,4,32*,6,25,-15,0,11
CN1CCN(C(=O)C[C@@H]2C=C[C@H](NS(=O)(=O)c3cccc(F)c3)[C@@H](CO)O2)CC1,x,x,3,5,x,-7,x,x
